DT40 TDP1 CPT: DT40-hTDP1 cell growth loss with CPT; Potency, µM (doses to about 46.2 µM), actives largely listed as inhibitors; 420,000 tested, 12% active; chicken DT40 Tdp1-/-;hTDP1 cells + 20 nM CPT, ATP luminescence, 48 h; further: nearly all actives have a fitted effect of over 55% in size
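Chicken DT40 Tdp1-/- cells complemented with human TDP1, 400 cells/well, exposed to compounds plus 20 nM camptothecin for at least 48 h at 37 C; viability read as ATP content by CellTiter-Glo luminescence.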
S-ASM inh: human S-ASM enzyme inhibition. P17405. placental ASM, HMU-PC fluorogenic substrate, 60 min. Potency, µM (series often up to 57.5 µM), actives largely listed as inhibitors. 340,000 tested, 0.006% active
Target sequence (P17405 47-631 limits assumed): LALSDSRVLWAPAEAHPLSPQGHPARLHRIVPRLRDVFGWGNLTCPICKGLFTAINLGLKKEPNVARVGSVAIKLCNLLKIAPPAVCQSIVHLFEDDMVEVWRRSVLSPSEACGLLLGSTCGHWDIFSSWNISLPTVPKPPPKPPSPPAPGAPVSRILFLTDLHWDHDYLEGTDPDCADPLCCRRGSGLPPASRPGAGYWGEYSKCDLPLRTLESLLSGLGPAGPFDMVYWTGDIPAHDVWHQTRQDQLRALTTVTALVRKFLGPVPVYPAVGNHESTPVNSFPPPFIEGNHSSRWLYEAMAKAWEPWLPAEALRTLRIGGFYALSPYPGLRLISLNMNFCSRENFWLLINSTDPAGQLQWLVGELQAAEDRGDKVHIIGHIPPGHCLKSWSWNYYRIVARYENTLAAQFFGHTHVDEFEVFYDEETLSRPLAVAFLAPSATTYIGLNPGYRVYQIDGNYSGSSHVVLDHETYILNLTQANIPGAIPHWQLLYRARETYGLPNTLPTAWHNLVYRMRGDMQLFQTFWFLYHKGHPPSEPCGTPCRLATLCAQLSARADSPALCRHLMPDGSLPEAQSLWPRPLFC
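qHTS format. ASM enzyme prepared from human placenta hydrolyses the fluorogenic substrate HMU-PC0 (9 uM final) over 60 min at 37 °C after a 10 min compound preincubation.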
HepG2 tox: counter-screen for TGF-b inhibitors: cytotoxicity in HepG2 cells; HepG2 CAGA-GFP viability, ATP luminescence, 18 h; Potency, µM (doses to about 46.1 µM), hits mostly cytotoxic; 410,000 tested, 0.76% active
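HepG2 CAGA-GFP cells (1000/well, DMEM with 1% FBS) received compound, then TGF-beta at 500 pg/mL final, and were incubated 18 hours at 37 degrees C. Viability was read by CellTiter-Glo luminescence. Media-only wells were set as complete cell-killing and DMSO as no toxicity.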
TGFb SMAD3 inh: TGF-b pathway inhibition; HepG2 CAGA-GFP TGF-b/SMAD3 reporter, GFP fluorescence, 18 h; TGF-beta stimulated, 500 pg/mL final; Potency, µM (top dose mostly 46.1 µM), most hits filed as inhibitors; 410,000 tested, 1.2% active; AID 588855; further: nearly all actives have a fitted effect of over 65% in size
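HEPG2 CAGA-GFP cells (1000/well, DMEM with 1% FBS) were pre-incubated 2 h at 37 degrees C, given compound by pin tool, then stimulated with TGF-beta at 500 pg/mL final for 18 h before per-cell GFP fluorescence imaging.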
DT40 TDP1 no CPT: qHTS for Inhibitors of human tyrosyl-DNA phosphodiesterase 1 (TDP1): qHTS in cells in absence of CPT | DT40 Tdp1-/- hTDP1 cells, no CPT, ATP luminescence, 48 h | Potency, µM (doses to about 46.2 µM), hits mostly inhibitors | 420,000 tested, 15% active; further: nearly all actives have a fitted effect of over 55% in size
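DT40 Tdp1-/-;hTDP1 cells, no CPT (DMSO vehicle only), 400 cells/well; compounds pin-transferred; ≥48 hr, 37 °C; CellTiter-Glo 30 min RT dark, luminescence read.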
IL1B secr inh: inhibitors of inflammasome signaling (IL-1 beta secretion) | THP-1 LPS/ATP IL-1B secretion, AlphaLISA, 16 h; stronger effect = lower value | activity change, % at 57.5 µM | 360,000 tested, 4.7% active; in the data active means activity change below about -50%; inconclusive means mostly about -30% to -49%
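THP-1 cells pretreated 1 hr with compounds (up to 57.5 uM final), then stimulated with LPS (250 ng/mL final) plus ATP (1.25 mM final); secreted IL-1B measured by AlphaLISA after 16 hr, decreased signal indicating inhibition.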
Hits are given with their value; . = inactive; ? = inconclusive; / = no result given; [ ] = remark or other dose. An excerpt weighted towards active compounds, which were near 19% of everything screened. Unless noted, the call rests on the fitted dose curve; in most records, active means well fitted curve in the direction sought with a large enough effect; inconclusive means small, poorly fitted or top-dose-only effect, or another doubt; inactive means no such curve, though single readings can be large; an effect the other way counts as inactive or inconclusive.

SMILES | DT40 TDP1 CPT | S-ASM inh | HepG2 tox | TGFb SMAD3 inh | DT40 TDP1 no CPT | IL1B secr inh
CCC(C)C(NC(=O)C1CCC(C)CC1)C(=O)NCCc1ccc(S(N)(=O)=O)cc1 (configuration not stated) | . | . | . | . | . | .
NC(=O)c1ccccc1NC(=O)c1ccc2c(c1)OCO2 | . | . | . | . | ? | .
Cc1cccc(CCNC(=O)c2ccc3c(c2)nc2n3CCCCC2)c1 | 20.6µM | / | . | . | ? | /
COC(=O)c1cc(C(=O)NNC(=O)c2ccc3c(c2)OCO3)cc([N+](=O)[O-])c1 | . | . | . | . | . | .
C(=C\c1c[nH]c2ccccc12)/c1cc[n+](C2CCCCC2)cc1 | . | / | . | . | ? | /
O=C(NC1CCCC1)C1C(c2ccc(C(F)(F)F)cc2)=Nc2ccccc2N1C(=O)c1cccc(C(F)(F)F)c1 (configuration not stated) | ? | / | / | / | ? | .
Cc1ccc(-c2cc(C(=O)N3CCOCC3)c3ccccc3n2)o1 | ? | . | . | . | 18.4µM | .
FC(F)(F)c1cc(CN2CC[C@@]3(CCCNC3)C2)cc(C(F)(F)F)c1 | ? | / | / | / | 14.6µM | /
CCOc1c2ccccc2nn1CCO | . | . | . | . | . | .
Cc1ccc(C(=O)Nc2ccccc2N2CCOCC2)cc1S(=O)(=O)N1CCOCC1 | ? | . | . | . | . | .
COc1ccc(CN2C(=O)C(O)(CC(=O)c3ccc4c(c3)OCO4)c3ccccc32)cc1OC (configuration not stated) | 6.31µM | . | . | . | 6.31µM | .
COc1ccc(C(C(=O)NC(C)(C)C)N(C(=O)CCC(=O)Nc2cc(C)on2)c2ccccc2F)cc1 (configuration not stated) | . | . | . | . | ? | .
CCOc1cccc(CN2CCC(N3CCC(C(=O)NCC4CCCO4)CC3)CC2)c1 (configuration not stated) | . | . | . | . | . | .
C=CCOc1ccccc1CN1CCC(CO)(CCOc2ccccc2)CC1 | ? | . | . | . | 18µM | ?
CCCN1C(C)C(C(=O)OCC)=CN(Cc2ccc(Br)cc2)S1(=O)=O (configuration not stated) | ? | . | . | ? | ? | .
Nc1c(C(=O)NC2CCCC2)c2nc3ccccc3nc2n1/N=C/c1cccnc1 | 16.4µM | . | . | . | 18.4µM | .
O=C(c1noc2c1CCCC2)N1CCCC(N2CCN(c3ccccc3F)CC2)C1 (configuration not stated) | 29µM | . | . | . | ? | .
COc1ccc(CCNC(=O)c2cc(COc3c(C)cccc3C)on2)c(OC)c1 | 23µM | . | . | . | . | .
Cc1ccc(Cn2c(=O)n(CCc3ccccc3)c(=O)c3c(C)c(C)sc32)cc1 | . | / | . | . | ? | /
COc1cccc(C2/C(=C(/O)c3ccc4c(c3)OCO4)C(=O)C(=O)N2CCN2CCOCC2)c1 (configuration not stated) | . | . | . | . | . | .
O=C(CC1(O)C(=O)Nc2ccccc21)c1cccc(-n2cccc2)c1 (configuration not stated) | . | . | . | . | . | .
O=C(NCc1ccccc1)c1ccc(Oc2ccc(C(=O)NCc3ccccc3)cc2)cc1 | ? | . | . | . | 16µM | .
CN(CC(=O)N1CCN(Cc2ccccc2)CC1)S(=O)(=O)c1ccc(F)cc1 | . | / | . | . | . | .
COc1ccccc1NS(=O)(=O)c1cc(C(=O)N2CCN(C(=O)c3ccco3)CC2)ccc1F | . | . | . | . | . | .
CN1CCN(c2ncc3nc(CCc4ccccc4)c(=O)n(Cc4cccs4)c3n2)CC1 | ? | / | / | / | 20.6µM | /
c1ccc(-c2nc3c4ccccc4ccn3c2CN2CCOCC2)cc1 | 10µM | . | . | . | 18µM | .
O=C(Nc1nc(-c2cccs2)cs1)c1ccc(S(=O)(=O)N2CCCC2)cc1 | ? | ? | . | ? | ? | -72
Cc1cc(C(=O)N(C)CC(=O)Nc2ccccc2C(F)(F)F)c(C)o1 | 16.4µM | . | . | . | 23.1µM | .
CC(=O)c1ccc(N2CCN(C(=O)c3ccc4[nH]c(C)c(C)c4c3)CC2)cc1 | 20.6µM | . | . | ? | 16.4µM | .
CN(CC(=O)Nc1cccc(F)c1)C(=O)c1cn(-c2ccccc2)nc1-c1cccs1 | ? | / | . | ? | 13µM | .

Assay outcomes deposited in PubChem by National Center for Advancing Translational Sciences (NCATS).
